Our source for the outcome and cAMP activity change values is PubChem BioAssay (Tox21).

Inconclusive results are not listed. The source made the active and inactive calls. Calls come from the whole dose curve.
% is set by controls: 0 for no effect and ±100 for the full control effect.

A short description of the assay: qHTS assay to identify small molecule agonists or antagonists of the thyroid stimulating hormone receptor (TSHR) signaling pathway - wild type cell line counter screen (AID 1259384). The note with it: HEK293 wild type, cAMP HTRF counter-screen, stronger effect = higher value; series mostly up to 92.4 µM. The source says: U.S. Tox21 Program National Center for Advancing Translational Sciences [NCATS] NIH Chemical Genomics Center [NCGC] U.S. Environmental Protection Agency [EPA] National Institutes of Environmental Health Sciences [NIEHS] National Toxicology Program [NTP] U.S. Food and Drug Administration [FDA] Tox21 Assay Overview: TSHR is the receptor for thyrotropin (thyroid stimulating hormone or TSH), a member of the glycoprotein hormone family. TSH is released by the anterior pituitary gland and is the main regulator of thyroid gland growth and development. Upon binding circulating thyrotropin, a G-protein signal cascade activates adenylyl cyclase and […] cAMP concentration is increased. cAMP is a key second messenger involved extensively in cellular signal transduction pathways associated with the majority of G-protein coupled receptors (GPCRs). The activation of these GPCRs by neurotransmitters, lipids, nucleotides, peptides and hormones results in the activation or the inhibition of plasma membrane-bound adenylate cyclase through heterotrimeric G-proteins. A cell-based TSHR-Hek293 assay can be used to identify TSHR agonists. To eliminate the false positive compounds identified from screening a cell-based TSHR-Hek293 cell line, cAMP assay in a wild type Hek293 cells was used as a counter screening.
Tox21 Assay Protocol Summary: Hek293 cells (wild type) were dispensed at 800 cells/4 uL/well in 1536-well white plates using a Multidrop dispenser. After the assay plates were incubated at a 37 C/5% CO2 incubator for 18 hrs, 23 nL of compounds dissolved in DMSO, positive controls or DMSO only was transferred to the assay plate by a pin tool, followed by 1 ul medium containing Ro20-1724. After 30 min of incubation at room temperature, 2.5 ul/well of cAMP-d2 and 2.5 ul/well of anti-cAMP-cryptate were added respectively into the assay plates using a Flying Reagent Dispenser. The plates were incubated at room temperature for 1 hr. The fluorescence intensity in the plates was measured using an Envision plate reader. Each test compound was measured at 15 concentrations and in triplicates.
In the case of `CCC(=O)OCCOc1ccccc1`, the molecule was called inactive.
Consider `CCCCCCCCCCCC(C)=O`, for which the molecule was classed as inactive.
On to `CCCCCCCCC1CO1` (stereo not given), for which the molecule was classed as inactive.
Regarding `CC[C@@]1(c2ccccc2)NC(=O)N(C)C1=O`, the molecule was called inactive.
With `C=CC(C)(CCC=C(C)C)OC(=O)C(C)C` (stereo not given), the call was inactive.
On to `CC/C=C\CCOC(=O)c1ccccc1`, for which the result was inactive.
Take `CC(C)(C)c1ccc(C(=O)CCCCl)cc1`: the molecule was called inactive.
`Cc1ccc(OC(=O)CC(C)C)cc1`: the result was inactive.
Regarding `CC(CC(=O)Cl)CC(C)(C)C` (stereo not given), the result was inactive.
Still for that read-out and setting: under `CCCCCCCCS(=O)(=O)O` stands “inactive”; under `Clc1cc(Cl)c(Cl)c(Cl)c1Cl`, “inactive”; under `CC(C)C(=O)Nc1cccc(C2CN3CCSC3=N2)c1` (stereo not given), “inactive”.
In the case of `N#Cc1cc(NC(=O)C(=O)O)c(Cl)c(NC(=O)C(=O)O)c1`, the outcome was inactive.
As for `CCCCC(CC)COC(=O)CC#N` (stereo not given), the outcome was inactive.
Consider `CCCCN1C(=O)c2ccccc2C1=O`, for which the molecule was classed as inactive.
The same measure, in the same setting: the same measure for `CCCCS`: “inactive”; for `CC(=O)Nc1ccc(S(=O)(=O)Nc2cc(C)on2)cc1`: “inactive”.
Take `CC(C)OC(=O)C(C(=O)OC(C)C)=C1SC=CS1`: the molecule was classed as inactive.
With `CC1(C)S[C@@H]2[C@H](NC(=O)Cc3ccccc3)C(=O)N2[C@H]1C(=O)O` (tested in a mixture with another compound), the molecule was classed as inactive.
The same measure, in the same setting: under `CCCCCCCCCCCCCCBr` stands “inactive”; under `N[C@H]1C(O)O[C@H](CO)[C@@H](O)[C@@H]1O` (stereo not given in full), “inactive”; under `COC(=O)c1ccc(NC(C)=O)cc1OC`, “inactive”.
In the case of `C=CCn1cc[n+](C)c1`, the result was inactive.
Consider `O=C(OOC(=O)c1ccccc1)c1ccccc1`, for which the result was inactive.
Take `CC(C)(Sc1cc(C(C)(C)C)c(O)c(C(C)(C)C)c1)Sc1cc(C(C)(C)C)c(O)c(C(C)(C)C)c1`: the molecule was called inactive.
Take `CCCCCCCCCCCCCCCCN(C)C`: the cAMP activity change was -1.46% [at 8.39 µM] (inactive).
For `C=CCON/C(CCC)=C1\C(=O)CC(C)(C)C(C(=O)OC)=C1O`, the outcome was inactive.
On the same count and under the same terms, under `O=C(O)CCCCCCCCCC(=O)O` stands “inactive”.
As for `CC(C)(C)OC=O`, the call was inactive.
As for `CCN1CCN(C(=O)N[C@@H](C(=O)N[C@@H]2C(=O)N3[C@@H]2SC(C)(C)[C@H]3C(=O)O)c2ccccc2)C(=O)C1=O`, the result was inactive.
Turning to `CCCCCC(=O)CC`, the outcome was inactive.
Take `CC(C)=CCC/C(C)=C\C#N`: the result was inactive.
Take `CC(C)C(C)C`: the result was inactive.
Consider `CCOC(=O)CC`, for which the molecule was classed as inactive.
Turning to `CCc1ccc(CC)cc1`, the outcome was inactive.
Regarding `C[C@@H]1CCC[C@H](C)N1CCCC(O)(c1ccccc1)c1ccccn1` (stereo not given in full), the molecule was called inactive.
On the same count and under the same terms, the same measure for `COCCCOc1cc(C[C@@H](C[C@H](N)[C@@H](O)C[C@H](C(=O)NCC(C)(C)C(N)=O)C(C)C)C(C)C)ccc1OC`: “inactive”.
As for `CC(C)(C)C(=O)CCc1ccc(Cl)cc1`, the molecule was called inactive.
Same read-out and setting: the same measure for `CCC(C)SSC(C)CC` (stereo not given): “inactive”; for `CCO[Si](CC(C)C)(OCC)OCC`: “inactive”.
